Bioassay records as filed in PubChem BioAssay.
NS3h inh CB: HCV NS3 helicase inhibitors, primary screen, biochemical, fluorescence polarization, ChemBridge library | NS3h Cy5-dT15 DNA binding | inhibition, % at 100 µM | hit rate 1.6% among 16,000 | AID 687043, 2013;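 active means inhibition above the average over every tested compound plus 3 SD, cut at about 40% in these data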
Cy5 interf NS3h: Cy5 fluorescence quenchers or enhancers, artefact control for HCV NS3 helicase inhibitor project, biochemical, ChemBridge library, Cy5 readout. Cy5-dT15 DNA with NS3h, fluorescence interference; actives lie on both sides; signal over control mean, under 1 quenches. fluorescence interference ratio at 100 µM. hit rate 6% among 16,000. AID 720488, 2013;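 active means compound fluorescence over control fluorescence at most 0.8, a quencher, or at least a set upper limit, an enhancer; inactive means ratio between 0.8 and the set upper limit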
The depositor's hits bear a star. Sampled rows, rich in hits. Any-hit rate of the full collection: about 7.6%.

SMILES	NS3h inh CB	Cy5 interf NS3h
O=C1C(Cl)=CC(=NS(=O)(=O)c2ccccc2)C=C1Br	32	0.66*
CCOc1ccc(NC(=O)c2ccc(Cl)c([N+](=O)[O-])c2)cc1	17	0.73*
O=C(N/N=C\c1ccc(O)c([N+](=O)[O-])c1)/C(=C\c1ccc2c(c1)OCO2)NC(=O)c1ccccc1	5	1
O=C1C2C3C=CC(CC3)C2C(=O)N1/N=C\c1ccc(I)o1 (configuration not stated)	-2	1
COc1ccc(N(CC(=O)Nc2ccc(C)c(C)c2)S(C)(=O)=O)cc1	10	1.2*
O=C(O)c1cccc(C(=O)O)c1N(c1ccccc1)c1ccccc1	3	1
C(=N/n1cnnc1)/c1cc2ccccc2[nH]1	23	0.74*
CC1=NN(c2ccc(Cl)c(Cl)c2)C(=O)/C1=C/c1cccc([N+](=O)[O-])c1	-8	0.93
Cc1ccc(OCC(=O)Nc2ccccc2[N+](=O)[O-])c(C)c1	1	0.93
Cc1ccc2cc(C3=C/C(=C/c4ccccn4)C(=O)O3)ccc2c1	14	1.1
COc1ccc(C(=O)Nc2ccc(C(=O)O)cc2)cc1	-3	1.2*
COC(=O)C1=C(C)N(c2ccc(C)cc2)/C(=C\c2ccc(OCC(N)=O)cc2)C1=O	-3	0.99
Cc1cc(C=C2C(=O)N(C)C(=O)N(C)C2=O)c(C)n1C	-10	1.1
COc1ccc(NS(=O)(=O)c2ccc(NC(=S)NC(=O)C34CC5CC(CC(C5)C3)C4)cc2)nn1	6	1
COc1ccc(-c2cc(C(F)(F)F)n3nc(C(=O)NCCCn4ccnc4)c(Cl)c3n2)cc1	2	0.68*
COc1ccc(N=C2C(=O)Nc3ccc(C)c(Br)c32)cc1	21	0.66*
O=C1/C(=C/c2ccccc2OCc2ccc([N+](=O)[O-])cc2)SC(=S)N1Cc1ccccc1	11	1.1
Cc1ccc(C(=O)Nc2ccc3oc(-c4ccc(F)cc4Cl)nc3c2)cc1[N+](=O)[O-]	6	0.74*
CC(C)CN1C(=O)/C(=C/c2ccccc2F)SC1=S	-9	0.95
CC1CCN(C(=O)c2ccccc2)CC1	-2	0.68*
O=[N+]([O-])c1cc(S(=O)(=O)N2CCN(c3ccccc3)CC2)ccc1Cl	4	0.97
O=C1C(=Cc2ccc(Oc3ccc(C(F)(F)F)cc3[N+](=O)[O-])c(Cl)c2)C(=O)c2ccccc21	3	1
CC(C)(C)c1ccc(C(CC(=O)c2ccc(Br)cc2)S(=O)(=O)c2ccccc2)cc1 (configuration not stated)	18	0.54*
Cc1ccc(NC(=O)c2c(-c3ccccc3Cl)noc2C)c(C)c1	14	0.94
Cc1cccc(C(=O)Nc2ccc(Oc3ccccc3)cc2)c1	9	0.84
SMILES	NS3h inh CB	Cy5 interf NS3h
CNC(=O)C(C)NC(=O)C12CC3CC(CC(C3)C1)C2 (configuration not stated)	0	1.1
O=C1NC(=O)N(c2ccccc2)C(=O)/C1=C\c1cccc(OCc2ccccc2F)c1	14	1
CCOC(=O)C1=C(O)/C(=C/c2cccc(Br)c2)SC1=Nc1ccccc1	18	0.66*
CCCc1noc(-c2ccc(C(C)(C)C)cc2)n1	7	0.71*
COc1ccc(CNS(=O)(=O)c2ccc(C)cc2)cc1	7	0.99
Cc1ccc(C(=O)Nc2ccc(I)cc2)cc1[N+](=O)[O-]	14	1.1
Cc1ccc2nc(/C(C#N)=C/c3ccc(-c4ccc(Cl)cc4)o3)[nH]c2c1	-51	0.77*
O=C(Nc1ccccc1C(=O)Nc1ccccn1)c1ccccc1F	9	0.95
N/C(=N/OC(=O)c1ccc(I)cc1)c1cccnc1	10	1.1
Cc1ccc(N2C(=O)C(Cl)=C(NCCc3ccccc3)C2=O)c(C)c1	18	0.85
Clc1ccccc1Cc1noc(-c2ccccc2Cl)n1	2	0.92
COc1cccc(NC(=O)/C(NC(=O)c2ccccc2)=C2\c3ccccc3-c3ccc([N+](=O)[O-])cc32)c1	5	1
COc1ccc(/C=C/C(=O)NCC2CCCO2)cc1Br (configuration not stated)	4	1.1
O=C(N(c1ccc(Cl)cc1)C1C=CS(=O)(=O)C1)C(F)(F)F (configuration not stated)	-1	1
N#Cc1c(-c2ccco2)c2c([nH]c1=S)CCCC2	18	1.1
COc1ccc(NC(=O)CSc2ncccn2)cc1	0	1.1
CC(=O)c1ccc(NC(=S)NC(=O)/C=C/c2ccccc2)cc1	5	1.1
N/C(=N/OC(=O)c1ccc(Cl)cc1Cl)c1ccc(Cl)cc1	9	1
COC(=O)c1cc(N2C(=O)C3C4C=CC(C5CC45)C3C2=O)ccc1Cl (configuration not stated)	8	0.69*
C=CCN1C(=O)/C(=C\c2cccc(OCC(=O)O)c2)C(=O)NC1=S	32	0.99
Cc1ccc(Nc2nc(Nc3cccc([N+](=O)[O-])c3)nc(SC(=S)N3CCOCC3)n2)cc1	-60	0.45*
COc1ccc(CCNC(=O)C(=O)NCCCOC(C)C)cc1	6	1.1
Cc1c(OCC(=O)c2ccccc2)ccc2c1oc(=O)c1ccccc12	14	0.98
Cc1ccc([N+](=O)[O-])cc1-c1[nH]c(-c2cccc(O)c2)nc1-c1ccccc1	6	0.89
COC(=O)c1ccc(NC(=O)CCN2C(=O)c3cccc4cccc(c34)C2=O)cc1	3	1.1
SMILES	NS3h inh CB	Cy5 interf NS3h
O=C(Nc1ccncc1)Nc1ccccn1	5	1
CCc1ccc(NC(=O)c2ccc(C)c([N+](=O)[O-])c2)cc1	-5	1
COc1ccccc1CNC(=O)C(=O)Nc1ccccc1C	3	1.1
NS(=O)(=O)c1ccc(NC(=O)C2CC2(c2ccccc2)c2ccccc2)cc1 (configuration not stated)	4	0.94
C=CCc1cccc2cc(C(=O)OCc3ccccc3)c(=O)oc12	6	0.91
NC(=NS(=O)(=O)c1ccccc1)c1ccccc1	6	0.91
COC(=O)c1cc(Nc2nc3ccccc3nc2NS(=O)(=O)c2ccccc2)ccc1Cl	21	0.69*
O=C(CC1c2ccccc2Oc2ccccc21)NCCOc1ccccc1	38	0.67*
COc1cc(C(=O)Nc2ccc3oc(-c4ccc5ccccc5c4)nc3c2)cc(OC)c1OC	22	0.72*
CCC1=NN(C(=O)c2cccc(C)c2O)C(O)(c2ccc(Br)cc2)C1 (configuration not stated)	-6	0.77*
N#Cc1cc(N=Cc2cccc(C=Nc3ccc(N)c(C#N)c3)c2)ccc1N	7	1.2*
COCCCNC(=O)c1ccc(N(C)S(=O)(=O)c2ccccc2)cc1	4	1.1
O=C1ON=C(c2ccc(Cl)cc2)/C1=C/c1ccccc1Cl	9	0.94
O=C(CCCC(=O)OCC(F)(F)C(F)F)Nc1ccc(NC(=O)CCCC(=O)OCC(F)(F)C(F)F)cc1	3	0.62*
CC1=C(C(=O)Nc2ccccc2Cl)C(c2ccc(N(C)C)cc2)NC(=S)N1 (configuration not stated)	12	0.96
O=C(O)c1ccc(NC(=O)c2ccc(Cl)c([N+](=O)[O-])c2)cc1	10	0.9
O=C(c1cccc([N+](=O)[O-])c1)c1ccc2c(c1)C(=O)N(c1ccccn1)C2=O	-3	0.96
